Measurements reported in paper PMC7862700, “An all-to-all approach to the identification of sequence-specific readers for epigenetic DNA modifications on cytosine”.

Tests used:
Assay in all cases: DAPPL (digital affinity profiling via proximity ligation, sequencing); 10 mM Tris-HCl pH 7.5, 50 mM NaCl, 1 mM DTT, 4% glycerol, room temperature, 30 min; GST-TFs on glutathione beads, 16-mer random dsDNA library, 0.1% formaldehyde crosslink after washing; high values mean tight binding
FEV = biological target: T1, FEV (Homo sapiens, UniProt Q99581 1-238); settings: protein: recombinant; tags: N-terminal GST; dsDNA, one strand shown
T1 sequence: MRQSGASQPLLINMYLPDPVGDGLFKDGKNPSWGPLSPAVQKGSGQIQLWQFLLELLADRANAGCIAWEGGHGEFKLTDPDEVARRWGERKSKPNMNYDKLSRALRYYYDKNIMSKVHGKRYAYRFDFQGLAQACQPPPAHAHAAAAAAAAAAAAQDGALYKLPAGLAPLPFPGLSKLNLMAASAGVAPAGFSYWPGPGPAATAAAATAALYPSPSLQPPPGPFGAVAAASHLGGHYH
Summary of the method: (§1)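 Binding signal is each hexamer's read frequency for a factor divided by its frequency in the tag-only sample. The factors were GST-fused human transcription factors from yeast, captured on glutathione beads, DNA-barcoded and pooled with that sample. Pools were incubated with 200 nmole of a random double-stranded 16-mer DNA library in Tris/NaCl/DTT/glycerol buffer at room temperature for 30 min, then washed, crosslinked with 0.1% formaldehyde, proximity-ligated with BsaI/T4 ligase (1 h, 37 °C), PCR-amplified and sequenced on an Illumina NextSeq500.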

ETV5 = ETV5 (Homo sapiens, UniProt P41161 1-510); settings: protein: recombinant; tags: N-terminal GST; dsDNA, one strand shown
Summary of the method: as §1

HSF1 = HSF1 (Homo sapiens, UniProt Q00613 1-529); settings: protein: recombinant; tags: N-terminal GST; chain copies: 3; dsDNA, one strand shown
Summary of the method: as §1

ELF4 = ELF4 (Homo sapiens, UniProt Q99607 1-663); settings: protein: recombinant; tags: N-terminal GST; dsDNA, one strand shown
Summary of the method: as §1

ELK4 = biological target: T2, ELK4 (Homo sapiens, UniProt P28324-2 1-405); settings: protein: recombinant; tags: N-terminal GST; dsDNA, one strand shown
T2 sequence: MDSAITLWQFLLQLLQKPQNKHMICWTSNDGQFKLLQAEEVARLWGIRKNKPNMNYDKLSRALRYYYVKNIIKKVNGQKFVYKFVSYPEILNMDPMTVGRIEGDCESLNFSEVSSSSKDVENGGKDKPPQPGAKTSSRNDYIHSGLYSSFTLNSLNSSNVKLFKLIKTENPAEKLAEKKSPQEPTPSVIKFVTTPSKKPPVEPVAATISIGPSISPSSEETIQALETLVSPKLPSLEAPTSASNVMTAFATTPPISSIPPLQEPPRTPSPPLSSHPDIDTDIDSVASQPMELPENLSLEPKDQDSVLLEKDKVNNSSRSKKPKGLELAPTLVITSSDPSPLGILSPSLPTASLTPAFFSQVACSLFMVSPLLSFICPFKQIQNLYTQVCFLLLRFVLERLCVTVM
Summary of the method: as §1

ETV2 = biological target: T3, ETV2 (Homo sapiens, UniProt O00321 1-342); settings: protein: recombinant; tags: N-terminal GST; dsDNA, one strand shown
T3 sequence: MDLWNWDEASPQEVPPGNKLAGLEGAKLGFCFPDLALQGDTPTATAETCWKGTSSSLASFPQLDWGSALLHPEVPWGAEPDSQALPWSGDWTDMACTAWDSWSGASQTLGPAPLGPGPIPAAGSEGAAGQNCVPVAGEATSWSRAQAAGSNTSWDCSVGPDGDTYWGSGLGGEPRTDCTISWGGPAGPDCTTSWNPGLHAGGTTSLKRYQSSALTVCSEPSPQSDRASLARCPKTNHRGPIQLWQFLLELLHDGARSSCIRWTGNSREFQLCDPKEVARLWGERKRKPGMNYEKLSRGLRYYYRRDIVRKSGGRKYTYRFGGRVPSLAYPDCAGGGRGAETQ
Summary of the method: as §1

ELF3 = biological target: T4, ELF3 (Homo sapiens, UniProt P78545 1-371); settings: protein: recombinant; tags: N-terminal GST; dsDNA, one strand shown
T4 sequence: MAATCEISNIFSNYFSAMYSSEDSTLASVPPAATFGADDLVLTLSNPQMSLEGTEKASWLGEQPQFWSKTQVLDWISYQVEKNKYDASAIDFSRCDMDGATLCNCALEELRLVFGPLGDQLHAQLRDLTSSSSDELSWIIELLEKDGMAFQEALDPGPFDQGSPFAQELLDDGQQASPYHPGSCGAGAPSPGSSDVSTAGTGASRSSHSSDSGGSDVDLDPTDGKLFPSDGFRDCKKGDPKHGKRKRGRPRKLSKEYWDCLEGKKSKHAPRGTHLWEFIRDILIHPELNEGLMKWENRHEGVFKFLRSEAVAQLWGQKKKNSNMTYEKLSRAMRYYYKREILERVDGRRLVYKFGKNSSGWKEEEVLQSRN
Summary of the method: as §1

CRX = CRX (Homo sapiens, UniProt O43186 1-299); settings: protein: recombinant; tags: N-terminal GST; dsDNA, one strand shown
Summary of the method: as §1

ETV1 = ETV1 (Homo sapiens, UniProt P50549 1-477); settings: protein: recombinant; tags: N-terminal GST; dsDNA, one strand shown
Summary of the method: as §1

ERF = biological target: T5, ERF (Homo sapiens, UniProt P50548 1-548); settings: protein: recombinant; tags: N-terminal GST; dsDNA, one strand shown
T5 sequence: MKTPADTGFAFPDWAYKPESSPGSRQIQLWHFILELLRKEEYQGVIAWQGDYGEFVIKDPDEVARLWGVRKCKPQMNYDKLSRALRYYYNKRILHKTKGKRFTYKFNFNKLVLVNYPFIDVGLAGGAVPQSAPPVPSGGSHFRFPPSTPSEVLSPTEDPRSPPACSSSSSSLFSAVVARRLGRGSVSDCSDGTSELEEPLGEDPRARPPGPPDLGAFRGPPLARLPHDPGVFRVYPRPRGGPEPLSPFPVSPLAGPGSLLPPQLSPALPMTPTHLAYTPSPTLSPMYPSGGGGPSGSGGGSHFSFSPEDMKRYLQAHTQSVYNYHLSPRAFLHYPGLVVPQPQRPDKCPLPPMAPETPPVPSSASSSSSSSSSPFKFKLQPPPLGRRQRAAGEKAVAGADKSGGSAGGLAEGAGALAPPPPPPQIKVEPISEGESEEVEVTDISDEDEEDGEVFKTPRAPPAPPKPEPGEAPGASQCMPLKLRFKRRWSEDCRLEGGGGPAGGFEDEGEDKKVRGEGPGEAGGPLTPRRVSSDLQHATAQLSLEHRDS
Summary of the method: as §1

ETV3L = biological target: T6, ETV3L (Homo sapiens, UniProt Q6ZN32 1-361); settings: protein: recombinant; tags: N-terminal GST; dsDNA, one strand shown
T6 sequence: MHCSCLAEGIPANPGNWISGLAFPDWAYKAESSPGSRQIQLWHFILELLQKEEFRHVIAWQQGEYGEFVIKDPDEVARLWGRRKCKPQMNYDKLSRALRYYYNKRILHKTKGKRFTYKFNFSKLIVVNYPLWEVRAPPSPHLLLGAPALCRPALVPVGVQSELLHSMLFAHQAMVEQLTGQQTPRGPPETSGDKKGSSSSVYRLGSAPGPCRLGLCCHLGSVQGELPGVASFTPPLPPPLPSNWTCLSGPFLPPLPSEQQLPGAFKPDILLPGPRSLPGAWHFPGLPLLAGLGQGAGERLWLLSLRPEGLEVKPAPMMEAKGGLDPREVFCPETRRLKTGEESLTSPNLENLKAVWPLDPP
Summary of the method: as §1

ETS2 = biological target: T7, ETS2 (Homo sapiens, UniProt P15036 1-469); settings: protein: recombinant; tags: N-terminal GST; dsDNA, one strand shown
T7 sequence: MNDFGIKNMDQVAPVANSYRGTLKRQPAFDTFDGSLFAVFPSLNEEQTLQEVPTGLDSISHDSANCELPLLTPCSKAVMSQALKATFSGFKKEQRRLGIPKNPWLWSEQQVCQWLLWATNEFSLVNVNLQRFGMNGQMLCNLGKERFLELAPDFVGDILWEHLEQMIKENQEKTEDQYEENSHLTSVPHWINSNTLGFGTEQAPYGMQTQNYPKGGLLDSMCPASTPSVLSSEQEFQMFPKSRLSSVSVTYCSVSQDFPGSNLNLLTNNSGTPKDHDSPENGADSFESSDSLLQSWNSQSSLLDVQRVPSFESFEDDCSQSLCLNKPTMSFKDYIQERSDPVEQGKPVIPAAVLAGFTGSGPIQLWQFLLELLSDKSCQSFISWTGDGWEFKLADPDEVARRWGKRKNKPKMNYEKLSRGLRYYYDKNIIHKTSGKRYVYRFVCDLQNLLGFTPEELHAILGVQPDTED
Summary of the method: as §1

SPDEF = biological target: T8, SPDEF (Homo sapiens, UniProt O95238 1-335); settings: protein: recombinant; tags: N-terminal GST; dsDNA, one strand shown
T8 sequence: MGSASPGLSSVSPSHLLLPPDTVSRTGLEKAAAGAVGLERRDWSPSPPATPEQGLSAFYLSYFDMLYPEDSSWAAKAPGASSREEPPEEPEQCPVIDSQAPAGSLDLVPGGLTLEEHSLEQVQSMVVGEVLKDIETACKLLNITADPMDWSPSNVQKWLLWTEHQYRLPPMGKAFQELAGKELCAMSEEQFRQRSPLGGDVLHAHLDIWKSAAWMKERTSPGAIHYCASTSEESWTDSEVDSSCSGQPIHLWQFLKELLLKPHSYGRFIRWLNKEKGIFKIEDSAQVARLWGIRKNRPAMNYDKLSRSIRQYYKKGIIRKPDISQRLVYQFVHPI
Summary of the method: as §1

ETV7 = biological target: T9, ETV7 (Homo sapiens, UniProt Q9Y603 1-341); settings: protein: recombinant; tags: N-terminal GST; dsDNA, one strand shown
T9 sequence: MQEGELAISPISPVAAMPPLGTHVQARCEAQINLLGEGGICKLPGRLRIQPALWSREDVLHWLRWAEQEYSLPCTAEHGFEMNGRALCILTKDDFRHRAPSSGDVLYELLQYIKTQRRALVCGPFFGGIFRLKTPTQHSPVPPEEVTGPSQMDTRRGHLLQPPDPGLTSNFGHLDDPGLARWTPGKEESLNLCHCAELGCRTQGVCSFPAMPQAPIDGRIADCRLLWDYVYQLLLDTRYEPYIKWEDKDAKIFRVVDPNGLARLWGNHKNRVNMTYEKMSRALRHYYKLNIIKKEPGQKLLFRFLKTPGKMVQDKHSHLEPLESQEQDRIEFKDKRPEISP
Summary of the method: as §1

ETV3 = biological target: T10, ETV3 (Homo sapiens, UniProt P41162-2 1-143); settings: protein: recombinant; tags: N-terminal GST; dsDNA, one strand shown
T10 sequence: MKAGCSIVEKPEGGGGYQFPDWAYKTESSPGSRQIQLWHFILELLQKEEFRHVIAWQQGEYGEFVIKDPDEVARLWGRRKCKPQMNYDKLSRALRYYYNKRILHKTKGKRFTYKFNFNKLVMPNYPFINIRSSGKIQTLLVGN
Summary of the method: as §1

SPIC = biological target: T11, SPIC (Homo sapiens, UniProt Q8N5J4 1-248); settings: protein: recombinant; tags: N-terminal GST; dsDNA, one strand shown
T11 sequence: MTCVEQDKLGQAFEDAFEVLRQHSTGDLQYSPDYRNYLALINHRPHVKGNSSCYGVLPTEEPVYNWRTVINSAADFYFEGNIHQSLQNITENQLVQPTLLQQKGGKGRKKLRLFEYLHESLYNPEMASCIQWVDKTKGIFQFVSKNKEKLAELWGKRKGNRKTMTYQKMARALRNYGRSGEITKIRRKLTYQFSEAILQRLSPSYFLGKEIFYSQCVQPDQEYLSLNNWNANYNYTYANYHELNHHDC
Summary of the method: as §1

HSF1, sequence (Q00613 whole entry): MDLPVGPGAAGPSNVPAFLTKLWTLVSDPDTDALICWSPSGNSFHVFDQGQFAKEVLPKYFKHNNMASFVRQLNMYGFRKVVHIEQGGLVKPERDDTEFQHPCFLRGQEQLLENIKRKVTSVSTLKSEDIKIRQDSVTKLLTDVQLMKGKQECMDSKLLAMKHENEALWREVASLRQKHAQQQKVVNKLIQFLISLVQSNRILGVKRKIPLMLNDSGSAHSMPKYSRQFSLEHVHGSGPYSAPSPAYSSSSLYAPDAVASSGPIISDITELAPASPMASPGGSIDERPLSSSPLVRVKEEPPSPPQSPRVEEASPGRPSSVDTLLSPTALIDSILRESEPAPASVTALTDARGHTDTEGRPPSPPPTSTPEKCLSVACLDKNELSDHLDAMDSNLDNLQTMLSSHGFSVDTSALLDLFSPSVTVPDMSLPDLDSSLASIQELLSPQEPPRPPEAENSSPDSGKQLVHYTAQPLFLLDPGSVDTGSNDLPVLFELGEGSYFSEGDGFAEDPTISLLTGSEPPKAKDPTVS
CRX, sequence (O43186 whole entry): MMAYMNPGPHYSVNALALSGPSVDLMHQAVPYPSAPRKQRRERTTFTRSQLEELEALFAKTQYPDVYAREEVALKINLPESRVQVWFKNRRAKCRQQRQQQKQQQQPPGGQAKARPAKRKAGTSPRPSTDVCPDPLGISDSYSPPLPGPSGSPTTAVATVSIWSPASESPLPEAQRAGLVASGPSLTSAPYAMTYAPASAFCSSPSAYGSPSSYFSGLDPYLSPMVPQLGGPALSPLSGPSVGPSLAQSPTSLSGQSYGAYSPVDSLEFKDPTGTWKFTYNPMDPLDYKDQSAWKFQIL
ETV5, sequence (P41161 whole entry): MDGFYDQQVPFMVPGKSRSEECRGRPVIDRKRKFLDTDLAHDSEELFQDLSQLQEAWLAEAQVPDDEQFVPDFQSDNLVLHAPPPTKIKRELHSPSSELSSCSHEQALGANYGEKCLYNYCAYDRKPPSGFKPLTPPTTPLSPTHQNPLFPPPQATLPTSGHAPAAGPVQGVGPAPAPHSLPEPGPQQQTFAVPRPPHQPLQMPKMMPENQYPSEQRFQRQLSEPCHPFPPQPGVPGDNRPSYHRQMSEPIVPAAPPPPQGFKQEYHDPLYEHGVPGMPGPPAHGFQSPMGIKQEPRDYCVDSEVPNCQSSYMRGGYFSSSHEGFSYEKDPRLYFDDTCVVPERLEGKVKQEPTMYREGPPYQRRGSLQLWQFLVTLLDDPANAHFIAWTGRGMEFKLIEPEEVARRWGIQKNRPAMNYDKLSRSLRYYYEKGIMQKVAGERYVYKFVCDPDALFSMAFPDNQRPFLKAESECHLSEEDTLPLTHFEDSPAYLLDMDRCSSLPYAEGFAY
ELF4, sequence (Q99607 whole entry): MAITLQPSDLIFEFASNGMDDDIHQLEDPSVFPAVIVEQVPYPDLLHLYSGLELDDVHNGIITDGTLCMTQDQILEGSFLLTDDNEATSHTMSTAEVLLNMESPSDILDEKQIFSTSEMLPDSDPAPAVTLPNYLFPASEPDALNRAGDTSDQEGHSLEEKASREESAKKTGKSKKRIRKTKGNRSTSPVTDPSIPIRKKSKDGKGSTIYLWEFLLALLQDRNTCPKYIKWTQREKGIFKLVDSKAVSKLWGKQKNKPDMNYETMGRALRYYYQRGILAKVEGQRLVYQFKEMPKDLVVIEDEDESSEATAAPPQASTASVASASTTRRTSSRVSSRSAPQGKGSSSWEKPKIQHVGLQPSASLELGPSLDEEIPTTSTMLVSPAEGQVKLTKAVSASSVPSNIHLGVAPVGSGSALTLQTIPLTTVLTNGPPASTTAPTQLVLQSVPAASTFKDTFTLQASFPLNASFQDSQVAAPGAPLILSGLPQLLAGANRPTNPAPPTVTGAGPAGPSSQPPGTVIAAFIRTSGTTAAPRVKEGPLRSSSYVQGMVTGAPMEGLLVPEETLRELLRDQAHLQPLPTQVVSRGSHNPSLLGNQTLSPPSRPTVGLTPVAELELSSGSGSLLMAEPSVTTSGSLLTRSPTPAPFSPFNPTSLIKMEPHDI
ETV1, sequence (P50549 whole entry): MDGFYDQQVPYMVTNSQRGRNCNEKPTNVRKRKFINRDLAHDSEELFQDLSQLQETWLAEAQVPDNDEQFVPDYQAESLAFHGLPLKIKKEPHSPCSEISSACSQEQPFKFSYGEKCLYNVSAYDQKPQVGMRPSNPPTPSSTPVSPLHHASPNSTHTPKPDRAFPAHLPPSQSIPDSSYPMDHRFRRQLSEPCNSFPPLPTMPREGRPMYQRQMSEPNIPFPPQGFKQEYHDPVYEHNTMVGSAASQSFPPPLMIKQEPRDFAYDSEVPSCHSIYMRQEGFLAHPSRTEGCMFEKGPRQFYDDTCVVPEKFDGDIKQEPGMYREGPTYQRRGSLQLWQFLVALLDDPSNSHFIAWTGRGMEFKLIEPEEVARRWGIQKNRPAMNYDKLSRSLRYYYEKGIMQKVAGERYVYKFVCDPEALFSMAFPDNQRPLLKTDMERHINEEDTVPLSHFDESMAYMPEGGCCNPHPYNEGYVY

Row | Sequence | binding signal (FEV) | binding signal (ETV5) | binding signal (HSF1) | binding signal (ELF4) | binding signal (ELK4) | binding signal (ETV2) | binding signal (ELF3) | binding signal (CRX) | binding signal (ETV1) | binding signal (ERF) | binding signal (ETV3L) | binding signal (ETS2) | binding signal (SPDEF) | binding signal (ETV7) | binding signal (ETV3) | binding signal (SPIC)
1 | AGCTAA | 1.03 fold enrichment (6-mer frequency, TF over GST control) | 1.06 fold enrichment (6-mer frequency, TF over GST control) | 1.27 fold enrichment (6-mer frequency, TF over GST control) | 1.14 fold enrichment (6-mer frequency, TF over GST control) | 1.1 fold enrichment (6-mer frequency, TF over GST control) | 1.01 fold enrichment (6-mer frequency, TF over GST control) | 1.09 fold enrichment (6-mer frequency, TF over GST control) | 1.65 fold enrichment (6-mer frequency, TF over GST control) | 1.1 fold enrichment (6-mer frequency, TF over GST control) | 1.1 fold enrichment (6-mer frequency, TF over GST control) | 1.05 fold enrichment (6-mer frequency, TF over GST control) | 1.15 fold enrichment (6-mer frequency, TF over GST control) | 1.02 fold enrichment (6-mer frequency, TF over GST control) | 1.1 fold enrichment (6-mer frequency, TF over GST control) | 1.1 fold enrichment (6-mer frequency, TF over GST control) | –
2 | TACTAG | – | 1.05 fold enrichment (6-mer frequency, TF over GST control) | 1.81 fold enrichment (6-mer frequency, TF over GST control) | – | – | 1.17 fold enrichment (6-mer frequency, TF over GST control) | – | 1.3 fold enrichment (6-mer frequency, TF over GST control) | – | 1.07 fold enrichment (6-mer frequency, TF over GST control) | 1.04 fold enrichment (6-mer frequency, TF over GST control) | 1 fold enrichment (6-mer frequency, TF over GST control) | 1.01 fold enrichment (6-mer frequency, TF over GST control) | 1 fold enrichment (6-mer frequency, TF over GST control) | – | 1.02 fold enrichment (6-mer frequency, TF over GST control)
